# Records with an inconclusive call do not appear. Entries that show only a call come without a potency. A number with no mark means an inactive call. Active and inactive are the calls of the source. Calls come from the whole dose curve; as a rule, active = well fitted inhibition curve with a large enough effect; inconclusive = small, poorly fitted or top-dose-only effect; inactive = flat fitted curve, though single readings scatter.
# What was measured:
# [1] = molecular target: Glutathione peroxidase 1 (Homo sapiens) (UniProt P07203); assay: Primary qHTS Assay for Inhibitors of Recombinant Selenoprotein Glutathione Peroxidase 1 (GPX1) (AID 1845191); note: nearly all actives have a fitted effect of over 65% in size
# Sequence of Glutathione peroxidase 1 (Homo sapiens) (P07203 whole entry, looked up): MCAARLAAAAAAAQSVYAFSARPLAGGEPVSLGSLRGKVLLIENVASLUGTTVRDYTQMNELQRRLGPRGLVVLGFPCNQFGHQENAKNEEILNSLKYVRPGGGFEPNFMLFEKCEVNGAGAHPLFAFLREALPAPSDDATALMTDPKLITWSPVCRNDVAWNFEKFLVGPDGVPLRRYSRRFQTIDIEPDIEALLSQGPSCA
# Summary of the method: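 GR-coupled readout: NADPH consumption tracked by fluorescence, ex 340/em 450 nm, at t=0 and after 15 min at RT. Final mix 10 nM GPX1, 1 mM GSH, 0.5 mM CHP, 0.5 mM NADPH, 100 nM GR, 0.01% BSA, following 30 min enzyme–compound preincubation.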
# [2] = qHTS profiling for inhibitors of Plasmodium falciparum proliferation (AID 504749); note: nearly all actives have a fitted effect of over 60% in size; note: potency is the fitted concentration of half-maximal effect; conditions: P. falciparum in erythrocytes, SYBR Green DNA, 72 h
# Summary of the method: (§1)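 Each compound contacts P. falciparum-infected red blood cells for 72 h at 37 C; lysis buffer (Tris, EDTA, saponin, Triton X, SYBR Green I) is added and fluorescence measured next morning; values normalized to controls.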
# 3D7 = assay: as above; conditions: P. falciparum in erythrocytes, SYBR Green DNA, 72 h; series mostly up to 28.7 µM
# Summary of the method: as §1
# [3] = molecular target: Phospholipid hydroperoxide glutathione peroxidase GPX4 (Homo sapiens) (UniProt P36969); assay: Primary qHTS Assay for Inhibitors of Recombinant Selenoprotein Glutathione Peroxidase 4 (GPX4) (AID 1845192); note: nearly all actives have a fitted effect of over 65% in size
# Sequence of Phospholipid hydroperoxide glutathione peroxidase GPX4 (Homo sapiens) (P36969 whole entry, looked up): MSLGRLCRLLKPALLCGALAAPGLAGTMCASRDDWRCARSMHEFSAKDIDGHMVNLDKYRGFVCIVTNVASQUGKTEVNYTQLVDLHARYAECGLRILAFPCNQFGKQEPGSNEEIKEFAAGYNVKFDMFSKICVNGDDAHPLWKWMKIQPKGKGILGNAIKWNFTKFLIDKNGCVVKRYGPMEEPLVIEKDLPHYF
# Summary of the method: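 Steps: GPX4 plus compound, 30 min RT; add GR/GSH/NADPH master mix; start with cumene hydroperoxide; read 340/450 nm fluorescence at 0 and 15 min. Finals were 200 nM GPX4, 1 mM GSH, 0.5 mM CHP, 0.5 mM NADPH, 100 nM GR.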
# 7G8 = assay: qHTS profiling for inhibitors of Plasmodium falciparum proliferation (AID 504749); note: nearly all actives have a fitted effect of over 60% in size; note: potency is the fitted concentration of half-maximal effect; conditions: P. falciparum in erythrocytes, SYBR Green DNA, 72 h; series mostly up to 28.7 µM
# Summary of the method: as §1
# [4] = at 28.7 µM (top of the series), parasite line A
# [5] = at 28.7 µM (top of the series), parasite line B
# [6] = at 12.8 µM (top of the series), parasite line A
# [7] = at 12.8 µM (top of the series), parasite line B
SMILES,Potency [1],"activity, negative = inhibition [2, 4] [%]","activity, negative = inhibition [2, 5] [%]",Potency (3D7),Potency [3],Potency (7G8),"activity, negative = inhibition [1]","activity, negative = inhibition [2, 6] [%]","activity, negative = inhibition [2, 7] [%]"
O=C(O)CCC/C=C\C[C@@H]1[C@@H](/C=C/[C@@H](O)COc2cccc(Cl)c2)[C@H](O)C[C@@H]1O,inactive,11.9,-6.6,inactive,–,–,–,–,–
O=C(OCc1ccccc1)c1cccnc1,inactive,-26.7,–,inactive,inactive,inactive,–,–,–
Cc1cccc(C)c1NC(=O)C1CCCCN1C (stereo unspecified),inactive,-4.61,-9.47,inactive,inactive,inactive,–,–,–
CC1CCCCN1CCCOC(=O)c1ccccc1 (stereo unspecified),inactive,3.84,9.27,inactive,inactive,inactive,–,–,–
CC(C)(C)CC(C)(C)c1cc(Cc2cc(C(C)(C)CC(C)(C)C)cc(-n3nc4ccccc4n3)c2O)c(O)c(-n2nc3ccccc3n2)c1,–,10.8,2.7,inactive,–,inactive,-7.19% [at 4.49 µM],–,–
O=C(O)c1cc(N=Nc2ccc(O)c(C(=O)O)c2)ccc1O,inactive,9.5,11.5,inactive,–,inactive,–,–,–
O=P(O)(O)OP(=O)(O)O,inactive,-13.9,–,inactive,inactive,10 µM (active),–,–,–
COc1cc2c(cc1OC)[C@@H](Cc1cc(OC)c(OC)c(OC)c1)[N+](C)(CCCOC(=O)CC/C=C/CCC(=O)OCCC[N+]1(C)CCc3cc(OC)c(OC)cc3[C@H]1Cc1cc(OC)c(OC)c(OC)c1)CC2 (stereo partly specified),inactive,0.013,-1.97,inactive,inactive,inactive,–,–,–
C[Se]CC[C@H](N)C(=O)O,inactive,7.69,13.1,inactive,inactive,inactive,–,–,–
CCCCCCCCCCCCCCCCCC(=O)OCC(C)O (stereo unspecified),inactive,4.03,-12.1,inactive,inactive,inactive,–,–,–
CN(C)CCC=C1c2ccccc2C(C)(C)c2ccccc21,inactive,–,–,inactive,inactive,7.94 µM (active),–,–,–
CC(CCc1ccc(O)cc1)NCC(O)c1ccc(O)cc1 (stereo unspecified),inactive,1.25,15.8,inactive,inactive,inactive,–,–,–
OCc1ccccc1,inactive,–,-27.8,–,inactive,2.82 µM (active),–,–,–
CC(=O)Nc1c(I)c(C(=O)O)c(I)c(N(C)C(C)=O)c1I,inactive,–,-11.8,inactive,inactive,inactive,–,–,–
CNC(=O)c1c(I)c(C(=O)NCC(=O)Nc2c(I)c(C(=O)O)c(I)c(C(=O)NCCO)c2I)c(I)c(N(C)C(C)=O)c1I,inactive,–,2.12,inactive,inactive,inactive,–,–,–
CC(=O)N=c1sc(S(N)(=O)=O)nn1C,inactive,–,–,inactive,inactive,inactive,–,-0.509,-5.64
CS(=O)(=O)OCC(O)C(O)COS(C)(=O)=O (stereo unspecified),inactive,-4.77,-5.43,inactive,inactive,inactive,–,–,–
CCN(CC)CCOc1ccc2nc(N(C)C)sc2c1,inactive,2.07,4.31,–,inactive,inactive,–,–,–
O=C(CCCN1CCC(C(=O)c2ccc(F)cc2)CC1)c1ccc(F)cc1,inactive,-20.7,15.1,–,inactive,11.2 µM (active),–,–,–
O=C(O[C@H]1CN2CCC1CC2)N1CCc2ccccc2[C@@H]1c1ccccc1,inactive,-23.3,-19.3,inactive,inactive,5.62 µM (active),–,–,–
CC(C)c1nc(N(C)S(C)(=O)=O)nc(-c2ccc(F)cc2)c1/C=C/C(O)CC(O)CC(=O)O (stereo unspecified),inactive,3.93,-1.83,inactive,inactive,inactive,–,–,–
c1ccc2c(c1)OCC(CN1CCCCC1)O2 (stereo unspecified),–,4.84,0.843,inactive,–,inactive,–,–,–
CC(CN1c2ccccc2Sc2cccnc21)N(C)C (stereo unspecified),–,–,–,–,inactive,–,–,–,–
CN1CCc2c(c3ccccc3n2Cc2ccccc2)C1,–,–,–,inactive,–,–,–,-0.349,-7.12
NC(=O)[C@@H]1CCCN1C(=O)[C@H](Cc1cnc[nH]1)NC(=O)[C@@H]1CCC(=O)N1,–,0.117,4.94,inactive,–,–,–,–,–
NC(=O)Oc1ccc(Cc2ccccc2)cc1,–,0.685,4.41,inactive,–,–,–,–,–

# Reference: PubChem BioAssay (NCATS)
